Experimental findings from PubChem BioAssay AID488969 (Vanderbilt High Throughput Screening Facility, 2010) are described below.

The structures appear in SMILES notation. The full ranking holds about 110,000 compounds; the median of “z-score” is about -0.1, and the highest 2% start at about 2. Only a selection was taken, and the highest values are over-represented in it overall. Activity calls are given as the source filed them.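 The calls were made as follows: active = z-score in the third read window above 3 or below -3; inactive = the rest.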

The target of this experiment is Metabotropic glutamate receptor 8 (Rattus norvegicus) (UniProt P70579). As to the kind of experiment: rat mGluR8 modulators via GIRK flux, primary screen, cell-based, thallium flux, HTS (AID 488969). Particulars: HEK293 rat mGluR8, GIRK (G protein-gated inwardly rectifying potassium channel) thallium flux, FluoZin2; at 10 µM; stronger effect = higher value; submaximal glutamate (EC20) added with thallium.
Metabotropic glutamate receptor 8 (Rattus norvegicus), sequence (P70579 whole entry, looked up): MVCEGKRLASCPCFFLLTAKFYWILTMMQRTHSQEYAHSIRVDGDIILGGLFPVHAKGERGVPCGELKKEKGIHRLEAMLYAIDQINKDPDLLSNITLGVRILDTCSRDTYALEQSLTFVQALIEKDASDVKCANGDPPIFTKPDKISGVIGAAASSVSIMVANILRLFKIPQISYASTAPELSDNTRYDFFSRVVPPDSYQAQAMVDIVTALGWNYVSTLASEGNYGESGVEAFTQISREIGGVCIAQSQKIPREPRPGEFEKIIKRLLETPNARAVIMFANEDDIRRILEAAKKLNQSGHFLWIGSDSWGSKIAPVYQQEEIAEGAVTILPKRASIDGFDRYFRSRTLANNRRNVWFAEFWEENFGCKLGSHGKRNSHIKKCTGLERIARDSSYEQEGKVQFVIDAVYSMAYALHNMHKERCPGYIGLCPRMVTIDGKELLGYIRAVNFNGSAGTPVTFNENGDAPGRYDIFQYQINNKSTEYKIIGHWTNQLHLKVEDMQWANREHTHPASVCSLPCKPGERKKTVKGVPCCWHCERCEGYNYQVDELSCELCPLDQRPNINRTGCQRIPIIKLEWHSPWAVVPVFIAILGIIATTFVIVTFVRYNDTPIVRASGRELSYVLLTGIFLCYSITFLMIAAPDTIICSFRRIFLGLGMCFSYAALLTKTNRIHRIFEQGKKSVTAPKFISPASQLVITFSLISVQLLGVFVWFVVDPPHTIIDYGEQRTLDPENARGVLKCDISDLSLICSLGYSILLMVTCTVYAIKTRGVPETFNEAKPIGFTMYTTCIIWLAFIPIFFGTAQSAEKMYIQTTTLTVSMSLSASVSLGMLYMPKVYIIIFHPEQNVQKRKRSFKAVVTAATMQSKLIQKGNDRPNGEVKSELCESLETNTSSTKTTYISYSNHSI
`CC1CC(C)(C)NC(=S)N1CC(=O)N(C)Cc1ccccc1` (stereo not given) displayed a z-score of -0.189.
For `CC1CCN(CCCn2c(=S)[nH]c3ccccc3c2=O)CC1`, the z-score is 0.0115.
Then `COc1ccc(OC)c(-c2cc(C(F)(F)F)c3c(n2)sc2c(O)cc(=O)[nH]c23)c1`, with -0.747.
The value for `Cc1cc(C)nc(N2CCCC(C(=O)NCCc3cccc(F)c3)C2)n1` (stereo not given) was -0.0417; that for `O=C(CNC(=O)c1cccc(F)c1)N/N=C/c1cccc([N+](=O)[O-])c1` was -0.00152.
The value for `COc1cccc(C(=O)N/N=C(/CCC(=O)O)c2ccccc2)c1` was -0.189; that for `CCC(C)NC(=O)c1ccc(CSCc2cccc(F)c2)o1` (stereo not given) was -0.863.
For the compound `Cc1ccc(C(=O)NNC(=S)NC(=O)c2ccc(Cl)cc2)cc1`, the z-score was 7.64 (active).
As for `N#CCc1ccc(C(=O)c2ccccc2)s1`, the z-score was -0.167.
On to `COc1ccc(CCNC(=S)NC(=O)c2ccccc2)cc1OC`, for which the z-score is 0.202.
The value for `CCc1ccc(S(=O)(=O)Nc2c(C)nn(C)c2C)cc1` was -0.343; that for `CCOC(=O)N1CCN(C(=O)C2CC(c3cc(OC)ccc3OC)=NO2)CC1` (stereo not given) was -0.594; that for `COc1ccc(-c2nc3c(c4nnc(SC(C)C(=O)Nc5ccccc5)n24)COC(C)(C)C3)cc1` (stereo not given) was -0.351.
In turn, `COC(=O)Nc1c(-c2ccccc2)nc2ccccn12` returned a z-score of -0.126.
`CCOC(=O)C1CCCN(C(=O)CSCc2ccccc2)C1` (stereo not given): the z-score came out at -1.22.
As to `CCc1cc2c(N[C@@H](Cc3c[nH]c4ccccc34)C(=O)O)ncnc2s1`, the z-score is -0.16.
As to `Cc1nc(CS(=O)c2ccc(Cl)cc2)cc(NCc2ccc(Cl)cc2Cl)n1` (stereo not given), the z-score is 0.31.
For `COc1ccc(C(=O)NNC(=O)CN2CCC(n3nnc4cc(F)ccc43)CC2)cc1`, the z-score is -0.223.
With `CC12CC3CC(C)(C1)CC(C(=O)NC(=S)N1CCOCC1)(C3)C2`, the z-score was 3.1 (active).
The value for `CCOC(=O)CC12CN3CN(C1)CC(CC(=O)OCC)(C3)C2=O` was -0.0089.
`COC(=O)c1c(NC(=O)c2ccco2)sc2c1CCC2` returned a z-score of -0.464.
Then `CCCCOC(=O)c1ccc(NC(=S)NC(=O)c2c(Cl)cnn2CC)cc1`, with 8.06 (active); and `C=CCNC(=O)CSc1cc([N+](=O)[O-])cc(S(=O)(=O)Cc2ccccc2)c1`, with 0.665.
`COc1ccc(N(CC(=O)NCc2cccc(OC)c2)S(=O)(=O)c2c(C)noc2C)cc1` registered a z-score of -0.199.
The value for `CCOc1cc(C(=S)N2CCOCC2)ccc1OS(=O)(=O)c1ccccc1` was -0.19; that for `CCOc1ccc(Cl)cc1/C=N/O` was -0.395; that for `O=S(=O)(NCCCc1ccccc1)c1ccc(Cl)cc1` was -0.252.
Compound `O=C(/C=C/c1ccccc1Cl)NCc1ccco1` returned a z-score of -0.133.
`O=C(Nc1ccc(C(=O)N2CCCCC2)cc1)c1ccc(Br)cc1` registered a z-score of 1.09.
The compound `CCOC(=O)N1CCN(CC(O)COCc2ccc(OC)c(OC)c2)CC1` (stereo not given) returned a z-score of 0.0416.
`Cc1cccc(Sc2ccc([N+](=O)[O-])cn2)c1` returned a z-score of -1.63.
The value for `CN(C)/C=C/C(=O)/C=C/c1cn(-c2ncc(C(F)(F)F)cc2Cl)c2ccccc12` was 5.57 (active); that for `COC(=O)COc1ccc(Cl)cc1C1Nc2ccccc2C(=O)N1c1ccc(OC)cc1` (stereo not given) was -0.642; that for `CCCCCCc1cc2cc(C(=O)NC)c(=N)oc2cc1O` was 11.6 (active).
Consider `CCOC(=O)C1CCN(C(=O)c2cc(OCC)c(OCC)c(OCC)c2)CC1`, for which the z-score was 0.856.
The compound `CCOC(=O)c1c(NC(=S)Nc2ccc(F)cc2)sc2c1CCC2` gave a z-score of -0.154.
The value for `COC(=O)C1=C(C)N(C)C(=O)NC1c1ccccc1` (stereo not given) was -0.573; that for `COc1ccc2c(c1)C(NC(=O)C(F)(F)F)CC2=O` (stereo not given) was 0.142; that for `Cc1nc(=O)c(-c2ccccc2)c(C)n1-c1ccc(O)cc1` was -1.56.
The value for `CC(C)CCn1c(Cl)nc2c1c(=O)n(C)c(=O)n2C` was 2.04.
Consider `CCc1ccc(N2C(=O)C(Cl)=C(N3CCOCC3)C2=O)cc1`, for which the z-score was -0.428.
`Cc1nn(-c2ccccc2)c2[nH]c(=O)c(CNCc3ccc4c(c3)OCO4)cc12` showed a z-score of -0.638.
Take `FC(F)(F)c1cccc(NC(=S)NCc2ccccc2)c1`: the z-score was 5.63 (active).
Then `CCNc1nnc(-c2ccncc2)s1`, with -0.233; and `COc1ccc(NC(=O)/C(Cl)=C(/Cl)S(=O)(=O)Cc2ccc(C)cc2)cn1`, with -0.418; and `Cc1ccc(-c2cc(-c3n[nH]c(=S)o3)c3ccccc3n2)cc1`, with 8.6 (active).
Then `CCOc1ncccc1C(=O)OCc1nnc(-c2ccccc2)o1`, with -0.473; and `COc1ccccc1N1CCN(C(=O)Cn2c(=O)[nH]c3ccsc3c2=O)CC1`, with -0.563; and `N#Cc1nc(-c2ccccc2F)oc1N1CCCC1`, with -0.139.
Then `CCCCNC(=S)N=Nc1c(O)n(Cc2ccccc2)c2ccccc12`, with 3.24 (active); and `COC(=O)Nc1ccc([N+](=O)[O-])cc1OC`, with -0.117.
On to `Cc1ccc(NC(=O)CSc2nnc(CCCCCNC(=O)OC(C)(C)C)o2)c(C)c1`, for which the z-score is 0.493.
For the compound `COC(=O)C1=NN(C(=O)c2ccc(C)cc2)C(O)(c2ccc(Cl)cc2)C1` (stereo not given), the z-score is 8.48 (active).
With `Cc1nc(=O)c(-c2ccccc2)c(C)n1CCO`, the z-score was determined as -0.0934.
Turning to `CN1CCN(Cc2cccc(Oc3ccccc3)c2)CC1`, the z-score turned out to be 0.0807.
Take `Cc1cccc(Nc2nc(NCc3ccco3)c3ccccc3n2)c1`: the z-score was determined as 0.729.
In the case of `Cc1c(-c2ccccc2)nc2ccccc2c1C(=O)OCC(=O)Nc1ncc(C(F)(F)F)cc1Cl`, the z-score amounted to 0.00577.
`CCn1c(SCC(N)=O)nnc1-c1ccc(S(=O)(=O)N2CCN(C)CC2)cc1` yielded a z-score of -0.217.
As for `CCOC(=O)C1CCN(CCC(=O)Nc2cccc(Cl)c2C)CC1`, the z-score is 0.732.
In the case of `CC(C)NS(=O)(=O)c1ccc(NC(=O)C2CC3C=CC2C3)cc1` (stereo not given), the z-score was -0.0807.
Turning to `COc1ccc(NC(=S)NCc2ccco2)cc1`, the z-score was -0.0213.
In turn, `CC(C)=C1SC(N2CCN(c3cccc(C(F)(F)F)c3)CC2)=NC1=O` yielded a z-score of -0.205.
With `CCCCN(CCCC)S(=O)(=O)c1ccc2[nH]c(=O)[nH]c2c1`, the z-score was -0.144.
`CCCc1nc2ccccc2c(=O)n1/N=C/c1c(C)[nH]n(-c2ccc(C)cc2)c1=O` gave a z-score of 1.38.
The value for `Cc1cc(C)cc(NC(=O)CSc2nc3ccncc3[nH]2)c1` was 2.24; that for `COc1ccc(NC(=O)C(NC(=O)CC2NC(=O)NC2=O)c2ccccc2)cc1` (stereo not given) was 0.0457; that for `COc1ccc(-c2csc(NC(=O)c3nc(-c4ccccc4)oc3C)n2)cc1` was 0.528.
Turning to `Cn1cc(C(=O)Nc2cccc(F)c2)cn1`, the z-score came to 0.0603.
Then `CCOC(=O)c1c(C)[nH]c(C)c1C(=O)COC(=O)/C=C/c1ccc(OC(F)F)cc1`, with -0.244.
In turn, `CS(=O)(=O)N1CCN(C/C=C/c2ccccc2)CC1` displayed a z-score of -0.0638.
As for `COc1ccc(C(=O)n2nc(C)cc2C)cc1OC`, the z-score was -0.221.
As for `Cc1ccsc1C(=O)NNC(=O)Nc1ccc(Cl)c(Cl)c1`, the z-score turned out to be -0.13.
The compound `C/C(N)=C(/C#N)C(=O)CSc1nnc(Nc2ccccc2C)s1` yielded a z-score of -0.126.
On to `Cc1cccc(-c2nnn(Cc3nnc(NC(=O)c4ccccc4)s3)n2)c1`, for which the z-score was -0.0603.
`Cc1ccccc1NCc1ccc(O)c2ncccc12` had a z-score of 0.65.
`COC(=O)c1ccc(NC(=O)CCn2c(=O)oc3ccccc32)cc1` showed a z-score of 2.57.
As to `Cc1ccc(/C(O)=C/C(=O)C(=O)NNC(=O)C(O)(c2ccccc2)c2ccccc2)cc1`, the z-score was found to be 2.44.
Then `CCn1c(SCc2nc(-c3ccc(OC)c(OC)c3)no2)nnc1-c1cccs1`, with -1.5; and `CCN(CC)S(=O)(=O)c1ccc(C(=O)NCc2ccc3c(c2)cc(C)n3C)cc1`, with -0.388; and `O=C(CSc1cccc2cccc(Cl)c12)NCc1cccs1`, with 3.5 (active).
The value for `Cc1c(C(=O)NN)nc2ccccn12` was -0.145.
On to `COc1cc2cnncc2cc1OC`, for which the z-score was 3.21 (active).
The value for `Cc1cc2c(cc1C)C(=O)NC(C)(C)C2` was 5.66 (active); that for `CCn1c(O)c(N=NC2=NC(=O)CS2)c2ccccc21` was 0.217.
Then `CCCCCCN1C2=NCCN2c2ccccc21`, with 7.63 (active); and `O=C(NC(=S)Nc1cccc(Cl)c1N1CCCCC1)c1ccc2c(c1)OCCO2`, with 0.413; and `CCNC(=S)Nc1nc2c(cc1C(=O)OCC)CCCC2`, with 8.73 (active).
For the compound `O=C(COc1ccc(Cl)cc1Cl)Nc1nc2n(n1)C(c1ccccc1)CC(=O)N2` (stereo not given), the z-score was -0.56.
The compound `Cc1nc2c(-c3ccccc3)c(C)nn2c(C)c1CCC(=O)O` had a z-score of 0.235.
Then `Cc1nn(C(C)C(=O)O)c(=O)c2c1sc1ccccc12` (stereo not given), with -0.395; and `CSCCNC(=O)c1ccc(C(C)(C)C)cc1`, with -0.121.
Compound `Cc1cccc(N=C2NC(=O)/C(=C/C=C/c3ccco3)S2)c1` yielded a z-score of 0.7.
As to `COc1cc(O)c(C(C)=O)cc1OC`, the z-score came to 0.68.
As to `O=C(CSCCO)Nc1ccccc1`, the z-score was 3.04 (active).
Compound `CC(=O)NC1(C(F)(F)F)NC(=O)N(C2CCCCC2)C1=O` (stereo not given) returned a z-score of -0.137.
In turn, `S=C(Nc1ccc(Cl)cc1)c1nc2ccccc2s1` yielded a z-score of 0.236.
Take `O=C(CSCc1ccccc1)N=Nc1c(O)[nH]c2ccccc12`: the z-score was 6.08 (active).
Then `CN(C)c1ccnc(Oc2ccc(C(C)(C)C)cc2)c1C#N`, with -0.212; and `c1ccc(-c2oc3ncnc(NCCCn4ccnc4)c3c2-c2ccccc2)cc1`, with 0.609.
For `O=C(Nc1nnc(-c2ccc(Cl)cc2)o1)C1=COCCO1`, the z-score worked out at 2.01.
On to `CCCCNC(=O)c1ccccc1Cl`, for which the z-score is -0.135.
For the compound `Cc1cc(C)c2c(N=NN3CCCCC3)[nH]nc2n1`, the z-score was -0.0999.
Turning to `O=C(CSc1nc(-c2cccs2)cc(C(F)(F)F)n1)NCc1ccccc1`, the z-score was -0.654.
Regarding `COc1cccc(C2C(C#N)=C(N)Oc3c2oc(CO)cc3=O)c1` (stereo not given), the z-score was -1.28.
Then `COC(=O)c1sccc1NC(=O)COc1ccc(Cl)cc1Cl`, with -0.26; and `CC(C)c1c(O)nc(SCC(=O)N2CCOCC2)[nH]c1=O`, with -0.357; and `O=C(C1CCCN(Cc2cccs2)C1)N1CCCCCC1` (stereo not given), with 3.36 (active).
In turn, `Fc1ccccc1NC(=S)Nc1ccc(Br)cc1` had a z-score of 0.657.
On to `O=C(CCc1ccccc1)NNC(=S)NC(=O)c1ccccc1`, for which the z-score is 1.13.
With `Cn1c(NCC(O)CO)nc2c1c(=O)n(Cc1ccc(Cl)c(Cl)c1)c(=O)n2C` (stereo not given), the z-score worked out at -0.188.
